Measured values from the supplement of paper PMC11732987, “Enantioselective OTUD7B fragment discovery through chemoproteomics screening and high-throughput optimisation” (Communications Chemistry, 2025).

Target: T1, USP38 (UniProt Q8NB14)
T1 sequence (whole entry): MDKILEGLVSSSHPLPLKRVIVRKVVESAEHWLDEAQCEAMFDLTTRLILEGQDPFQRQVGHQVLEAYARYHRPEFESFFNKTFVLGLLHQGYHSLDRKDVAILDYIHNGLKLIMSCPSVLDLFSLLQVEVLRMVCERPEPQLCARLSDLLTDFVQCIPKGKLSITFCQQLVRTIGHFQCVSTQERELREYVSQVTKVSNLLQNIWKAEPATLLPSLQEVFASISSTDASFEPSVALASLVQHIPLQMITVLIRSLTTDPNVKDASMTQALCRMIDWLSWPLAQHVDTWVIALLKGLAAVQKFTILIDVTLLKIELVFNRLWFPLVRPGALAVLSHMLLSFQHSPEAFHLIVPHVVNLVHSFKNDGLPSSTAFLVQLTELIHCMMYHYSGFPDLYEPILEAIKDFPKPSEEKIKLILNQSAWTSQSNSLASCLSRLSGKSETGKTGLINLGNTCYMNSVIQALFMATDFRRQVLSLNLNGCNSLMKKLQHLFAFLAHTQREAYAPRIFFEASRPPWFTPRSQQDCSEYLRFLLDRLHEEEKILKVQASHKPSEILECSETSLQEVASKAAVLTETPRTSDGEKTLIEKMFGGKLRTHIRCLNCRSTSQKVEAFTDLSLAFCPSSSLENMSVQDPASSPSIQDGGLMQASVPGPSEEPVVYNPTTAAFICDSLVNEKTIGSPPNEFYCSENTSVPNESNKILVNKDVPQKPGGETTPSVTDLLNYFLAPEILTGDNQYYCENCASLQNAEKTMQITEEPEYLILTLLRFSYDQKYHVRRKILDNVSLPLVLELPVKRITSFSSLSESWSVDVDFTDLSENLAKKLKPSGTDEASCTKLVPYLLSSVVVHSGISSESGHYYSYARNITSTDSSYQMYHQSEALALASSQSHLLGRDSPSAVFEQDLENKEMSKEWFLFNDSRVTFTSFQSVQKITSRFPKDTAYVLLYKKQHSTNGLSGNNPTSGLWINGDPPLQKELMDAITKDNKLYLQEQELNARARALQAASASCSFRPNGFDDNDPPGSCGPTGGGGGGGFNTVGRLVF
Experiment: log2 ratio of Biotin-Ahx-Ub-VS probe labelling (compound/DMSO); higher = less target engagement, active = hit call of the paper (q ≤ 0.05, log2 ratio ≤ -1)
Conditions: treatment time: 3 h
In short: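 Values are average ratios of compound to vehicle from an unpaired t-test, limited to proteins with at least two unique peptides. HEK293T lysate (495 µg per sample, in Tris/CHAPS/IGEPAL buffer with protease inhibitors) was exposed in triplicate to a concentration series of compound or to vehicle for 3 h, then to Biotin-Ahx-Ub-VS at 0.5 µM final for 1 h. Labelled deubiquitinases were enriched on NeutrAvidin, digested with LysC and trypsin, and analysed by diaPASEF LC-MS/MS. Ratios are given on a log2 scale from Spectronaut label-free protein quantities normalised to the global median.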

Measured: log2 ratio of Biotin-Ahx-Ub-VS probe labelling

O=C(CCl)N[C@H]1CCCc2ccccc21
inactive: compound concentration: 0.78uM -0.147 | compound concentration: 1.56uM -0.192 | compound concentration: 3.13uM -0.169 | compound concentration: 6.25uM -0.0221 | compound concentration: 12.5uM -0.0585 | compound concentration: 25uM -0.166 | compound concentration: 50uM -0.069 | compound concentration: 100uM -0.102 | compound concentration: 200uM -0.211
